The full list was thinned out, with hits kept by preference.
LmPK inhibitor – LmPK (Leishmania mexicana) enzyme inhibition | Potency, µM (series often up to 57.5 µM), without a hit: at the top dose activity change, negative = inhibition, most hits filed as inhibitors | purified LmPK, Kinase-Glo ATP luminescence, 1 h | 290,000 compounds, 0.37% hits; further: potency means the concentration at half of the fitted maximal effect; on the % scale 0 is the no-effect control and ±100 the full control effect
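Purified LmPK (0.1 nM) converted ADP (0.1 mM) to ATP with PEP (0.5 mM) in imidazole buffer pH 7.2 with KCl and MgCl2, 1 h at room temperature. ATP was read by Kinase-Glo luminescence; data normalized to uninhibited and no-enzyme controls.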
Sm TGR inh – S. mansoni TGR enzyme inhibition | purified TGR, DTNB reduction, TNB absorbance 405 nm | Potency, µM (highest dose often 114 µM), for inactives: at the highest dose activity change, negative = inhibition, hits mostly inhibitors | AID 485364 | 360,000 compounds, 3% hits; further: potency means the concentration at half of the fitted maximal effect; on the % scale 0 is the no-effect control and ±100 the full control effect; nearly all actives have a fitted effect of over 60% in size
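First, TGR (20 nM dispensed) and NADPH were mixed with compound. Second, a 15 min room-temperature incubation followed. Third, further NADPH and then DTNB were added to start the reaction. Finally, TNB absorbance was monitored kinetically.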
Cycloheximide cs – affects cycloheximide protein synthesis inhibition readout, counter-screen | 300,000 compounds, 12% hits | AID 2314 | cell reporter, cycloheximide protein synthesis inhibition counterscreen | max response, %; in the data active means max response mostly above about 13%, no sharp cut-off; inactive means mostly below about 14%; further: read at 38.3 µM for the half of the compounds with a filed dose; 0% is about no effect
Tb PYK inh – blocks Trypanosoma brucei pyruvate kinase; Q57TT1; TbPYK enzyme, Kinase-Glo Plus ATP luminescence, 45 min; Potency, µM (highest dose often 76.8 µM), for inactives: at the highest dose activity, negative = inhibition, actives largely listed as inhibitors; 410,000 compounds, 0.12% hits; further: potency means the concentration at half of the fitted maximal effect; on the % scale 0 is the no-effect control and ±100 the full control effect; nearly all actives have a fitted effect of over 50% in size
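Activity of T. brucei pyruvate kinase was followed by Kinase-Glo Plus luminescence after the enzyme reacted 45 min at room temperature with 130 uM ADP (final) and substrate. Test compounds were added before ADP at multiple concentrations.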
Shiga inhibitor – Shiga toxin inhibition. Vero cells, Shiga toxin protein synthesis inhibition reporter. inhibition, % at 38.7 µM. 290,000 compounds, 9.2% hits. AID 2315; in the data active means inhibition mostly above about 28%, no sharp cut-off; inactive means mostly below about 43%; further: 0% is about no effect
FBPA Giardia inh – Giardia lamblia aldolase inhibition; A8B2U2; purified Giardia FBPA; Potency, µM (titrated, usually from 59.6 µM), for the others: at the highest dose activity, negative = inhibition, most hits filed as inhibitors; 290,000 compounds, 0.71% hits; further: potency means the concentration at half of the fitted maximal effect; on the % scale 0 is the no-effect control and ±100 the full control effect; nearly all actives have a fitted effect of over 55% in size
Target sequence (A8B2U2 whole entry, looked up): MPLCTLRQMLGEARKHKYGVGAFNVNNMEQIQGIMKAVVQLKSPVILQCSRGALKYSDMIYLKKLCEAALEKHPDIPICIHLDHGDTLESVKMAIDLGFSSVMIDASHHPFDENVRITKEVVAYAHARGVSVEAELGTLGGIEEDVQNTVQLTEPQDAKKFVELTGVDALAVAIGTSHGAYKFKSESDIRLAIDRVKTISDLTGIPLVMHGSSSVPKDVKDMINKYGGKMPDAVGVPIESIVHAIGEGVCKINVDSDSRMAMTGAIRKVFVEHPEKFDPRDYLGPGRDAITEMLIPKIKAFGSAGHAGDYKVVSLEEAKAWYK
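Giardia FBPA (40 nM reagent) was preincubated 10 min at RT with compound (up to 57.5 uM final), then substrate plus GAPDH/TPI/NAD/arsenate coupling system with diaphorase/resazurin was added; resorufin fluorescence (525/598 nm) was read after 20 min.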
An asterisk follows results filed as active. Unless noted, the call rests on the fitted dose curve; in most records, active means well fitted curve in the direction sought with a large enough effect; inconclusive means small, poorly fitted or top-dose-only effect, or another doubt; inactive means no such curve, though single readings can be large; an effect the other way counts as inactive or inconclusive.

Screening CCOC(=O)CNc1nc(Cl)nc(N2CCCCC2)n1 returned LmPK inhibitor -1.0%, Sm TGR inh -1.7%, Cycloheximide cs 12.3*, Tb PYK inh -2.1%, Shiga inhibitor 61.2 and FBPA Giardia inh 3.7%.
For Clc1ccc(-c2nnc(NCc3ccccc3)c3ccccc23)cc1 the results were LmPK inhibitor 1.2%, Sm TGR inh -8.1%, Cycloheximide cs 1.6, Tb PYK inh 3.2%, Shiga inhibitor 11.5 and FBPA Giardia inh 2.9%.
`COc1ccc(NC(=O)CC2C(=O)Nc3ccccc3N2CC(=O)N2CCCC2)cc1` (stereo not drawn) gave Sm TGR inh -5.6% and Tb PYK inh 2.4%.
COc1ccc2c(c1)C1(Nc3ccccc3-c3nc4ccccc4n31)C(=O)N2 (stereo not drawn) was read as LmPK inhibitor -6.1%, Sm TGR inh -4.7%, Cycloheximide cs -2.7, Tb PYK inh 12.4%, Shiga inhibitor -18.2 and FBPA Giardia inh 2.1%.
COc1cc2cc(C(=O)Nc3ccc4c(c3)OCCO4)[nH]c2cc1OC was read as LmPK inhibitor 5.9%, Sm TGR inh -5.6%, Cycloheximide cs 47.1*, Tb PYK inh -9.1% and Shiga inhibitor 102.6*.
CCOC(=O)c1ccc2[nH]c3c(c2c1)CCCC3C(=O)OCC (stereo not drawn) was read as LmPK inhibitor 0.3%, Sm TGR inh 0.7%, Cycloheximide cs 4.3, Tb PYK inh -9.8%, Shiga inhibitor 20.2 and FBPA Giardia inh 1.1%.
Screening CN(C)CCn1c(NC(=O)c2ccc(Cl)cc2)nc2ccccc21 returned LmPK inhibitor 5.0%, Sm TGR inh -5.9%, Cycloheximide cs 38.3*, Tb PYK inh 0.0%, Shiga inhibitor 89.0* and FBPA Giardia inh 0.0%.
For Cc1ccc(C(=O)COC(=O)CN2C(=O)C3C4CCC(C4)C3C2=O)cc1C (stereo not drawn) the results were LmPK inhibitor 7.2%, Sm TGR inh inconclusive, Cycloheximide cs 11.6*, Tb PYK inh 1.4%, Shiga inhibitor 7.3 and FBPA Giardia inh 1.0%.
For O=C(c1ncc[nH]1)c1cccs1 the results were LmPK inhibitor 8.0%, Sm TGR inh 0.0%, Cycloheximide cs 28.8*, Tb PYK inh -4.8%, Shiga inhibitor 23.7 and FBPA Giardia inh -7.2%.
Screening CCc1c(-c2n[nH]c(=S)n2Cc2ccccc2)csc1C returned LmPK inhibitor inconclusive, Sm TGR inh -3.1%, Cycloheximide cs -0.8, Tb PYK inh inconclusive, Shiga inhibitor -2.5 and FBPA Giardia inh 16.3%.
For Cc1nc2cnc(N3CCN(C)CC3)nc2n(C2CC2)c1=O the results were FBPA Giardia inh -7.9%.
Screening O=C(Nc1nccs1)c1cc(-c2ccccc2)nc2ccccc12 returned LmPK inhibitor -0.3%, Sm TGR inh 0.7%, Cycloheximide cs -4.0, Tb PYK inh -2.7%, Shiga inhibitor -4.1 and FBPA Giardia inh -3.3%.
Screening Cc1ccc(-n2ncc3c(SCc4ccccn4)ncnc32)c(C)c1 returned LmPK inhibitor -0.5%, Sm TGR inh 3.5%, Cycloheximide cs 44.5*, Tb PYK inh -3.5%, Shiga inhibitor 110.5* and FBPA Giardia inh -1.7%.
O=C(NCC1CCCN(Cc2cccc(F)c2)C1)c1cccc2ccccc12 (stereo not drawn) was read as LmPK inhibitor -2.8%, Sm TGR inh 77.3%, Cycloheximide cs 1.7, Tb PYK inh -2.9%, Shiga inhibitor 17.5 and FBPA Giardia inh 8.1%.
c1ccc2nc(-c3ccc(-n4ccnc4)cc3)ccc2c1 was read as LmPK inhibitor -0.7%, Sm TGR inh -1.0%, Cycloheximide cs 34.5*, Tb PYK inh 0.0%, Shiga inhibitor 61.5* and FBPA Giardia inh 9.2%.
For COc1ccc(NC(=O)CSc2nc(C)cc(C)n2)c([N+](=O)[O-])c1 the results were LmPK inhibitor 0.9%, Sm TGR inh 2.7%, Cycloheximide cs -2.0, Tb PYK inh 5.1%, Shiga inhibitor -6.0 and FBPA Giardia inh 3.0%.
`Cc1c(Cl)cccc1NC(=O)C1CCCN(c2nnc(-n3c(C)ccc3C)s2)C1` (stereo not drawn) gave Sm TGR inh -26.7% and Tb PYK inh 0.2%.
Screening O=C1OC(c2ccc(Cl)cc2)=N/C1=C\C=C\c1ccco1 returned LmPK inhibitor 6.1%, Sm TGR inh 28.2µM*, Cycloheximide cs -1.6, Tb PYK inh -10.8%, Shiga inhibitor -13.8 and FBPA Giardia inh -10.9%.
For O=C(CNC(=O)c1ccc(Cl)cc1)c1ccccc1 the results were Tb PYK inh -0.4%.
Screening CCOC(=O)C1=C(C)N=c2s/c(=C3\C(=O)Nc4ccccc43)c(=O)n2C1c1ccc2c(c1)OCO2 (stereo not drawn) returned LmPK inhibitor -3.6%, Sm TGR inh 3.98µM*, Cycloheximide cs -1.2, Tb PYK inh -16.5%, Shiga inhibitor -6.1 and FBPA Giardia inh -17.1%.
For COc1ccc(C2CC(c3ccc(Br)cc3)=NN2C(=O)CCC(=O)O)cc1OC (stereo not drawn) the results were LmPK inhibitor -4.7%, Sm TGR inh -20.4%, Cycloheximide cs -2.7, Tb PYK inh 4.2%, Shiga inhibitor 14.4 and FBPA Giardia inh 4.8%.
For CCCn1nnnc1SCC(=O)N1CCCc2ccccc21 the results were LmPK inhibitor -2.3%, Sm TGR inh -18.0%, Cycloheximide cs 47.8*, Tb PYK inh 1.5%, Shiga inhibitor 108.0* and FBPA Giardia inh -3.6%.
O=C(NCc1cccs1)c1ccc2c(c1)OCCO2 was read as LmPK inhibitor -6.4%, Sm TGR inh 0.7%, Cycloheximide cs 37.3*, Tb PYK inh 0.8%, Shiga inhibitor 21.6 and FBPA Giardia inh 0.6%.
Screening O=C(O)CSc1cc(NS(=O)(=O)c2ccc(Br)cc2)c2ccccc2c1O returned LmPK inhibitor 3.55µM*, Sm TGR inh 5.62µM*, Cycloheximide cs 8.7, Tb PYK inh inconclusive, Shiga inhibitor 29.2 and FBPA Giardia inh 7.08µM*.
For O=C(Nc1ccc(-c2nc3ccccc3o2)cc1)C1CCCO1 (stereo not drawn) the results were LmPK inhibitor 15.8µM*, Sm TGR inh 2.2%, Cycloheximide cs 37.3*, Tb PYK inh -24.8%, Shiga inhibitor 73.4* and FBPA Giardia inh 2.4%.
CCN1C(=O)/C(=C2/C=CC=CN2C)OC1=S was read as LmPK inhibitor -3.2%, Sm TGR inh -1.8%, Cycloheximide cs 1.8, Tb PYK inh -6.5%, Shiga inhibitor 5.3 and FBPA Giardia inh -3.1%.
For CCN(CC)CCn1c(NC(=O)c2ccc(C)cc2)nc2ccccc21 the results were LmPK inhibitor 4.0%, Sm TGR inh -13.5%, Cycloheximide cs 44.3*, Tb PYK inh -5.7% and FBPA Giardia inh 14.0%.
For CCCCOc1ccc(C(=O)N=c2sccn2C)cc1OC the results were LmPK inhibitor 4.4%, Sm TGR inh 1.4%, Cycloheximide cs 44.1*, Tb PYK inh -15.6% and Shiga inhibitor 65.2*.

Bioassay records: PubChem BioAssay, National Center for Advancing Translational Sciences (NCATS)
